This excerpt belongs to a sample that is enriched for hits.
HT1080 IDH1KD tx – kills HT-1080 cells with IDH1 knockdown | HT-1080 IDH1 knockdown viability, ATP luminescence, 48 h | Potency, µM (series often up to 46.1 µM), actives largely listed as cytotoxic | AID 686971 | 360,000 compounds, 2% hits
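Knockdown cells (IDH1KD HT-1080) received compounds 2 h after plating at 750 cells/well and were kept 48 h at 37 °C in 5% FBS RPMI. A CellTiter-Glo luminescence read gave % activity for curve fitting.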
DT40 TDP1 no CPT – qHTS for Inhibitors of human tyrosyl-DNA phosphodiesterase 1 (TDP1): qHTS in cells in absence of CPT; DT40 Tdp1-/- hTDP1 cells, no CPT, ATP luminescence, 48 h; Potency, µM (series often up to 46.2 µM), actives largely listed as inhibitors; 420,000 compounds, 15% hits; AID 686978, 2013; also: nearly all actives have a fitted effect of over 55% in size
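Chicken DT40 Tdp1-/- cells complemented with human TDP1, screened without camptothecin (DMSO vehicle only), 400 cells/well. Compounds pin-transferred, cells incubated at 37 °C for at least 48 hr. Growth read as ATP-dependent luminescence (CellTiter-Glo, 30 min at RT).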
TDP1 cell CPT – DT40-hTDP1 cell growth loss with CPT; chicken DT40 Tdp1-/-;hTDP1 cells + 20 nM CPT, ATP luminescence, 48 h; Potency, µM (series often up to 46.2 µM), actives largely listed as inhibitors; 420,000 compounds, 12% hits; AID 686979; also: nearly all actives have a fitted effect of over 55% in size
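Cell growth measured by CellTiter-Glo luminescence after a minimum 48 h, 37 C compound exposure with 20 nM CPT in Tdp1-knockout DT40 cells stably expressing hTDP1, seeded 400/well; qHTS titration format.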
IL1B secr inh – inflammasome signaling inhibition, IL-1 beta readout. THP-1 LPS/ATP IL-1B secretion, AlphaLISA, 16 h; active compounds read low. activity change, % at 57.5 µM. 360,000 compounds, 4.7% hits; in the data active = activity change below about -50%; inconclusive = mostly about -30% to -49%
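THP-1 cells pretreated 1 hr with compounds (up to 57.5 uM final), then stimulated with LPS (250 ng/mL final) plus ATP (1.25 mM final); secreted IL-1B measured by AlphaLISA after 16 hr, decreased signal indicating inhibition.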
HT1080NT lethal – kills 2HG-producing HT-1080-NT fibrosarcoma cells. HT-1080-NT fibrosarcoma viability, CellTiter-Glo ATP luminescence, 48 h. Potency, µM (series often up to 46.1 µM), hits mostly cytotoxic. 360,000 compounds, 1.6% hits;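 also: NT is the 2HG producing partner of a matched IDH1 knockdown line; nearly all actives have a fitted effect of over 55% in size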
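Fibrosarcoma NT cells, 750 per well in 5% FBS RPMI, were exposed to compound for 48 hours. Viability: CellTiter-Glo luminescence.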
ALOX12 inh – inhibitors of human 12S-lipoxygenase ALOX12; P18054; purified 12hLO, xylenol orange hydroperoxide absorbance; Potency, µM (doses to about 108 µM), actives largely listed as inhibitors; 580,000 compounds, 1.1% hits; AID 1671190
Target sequence (P18054 whole entry, looked up): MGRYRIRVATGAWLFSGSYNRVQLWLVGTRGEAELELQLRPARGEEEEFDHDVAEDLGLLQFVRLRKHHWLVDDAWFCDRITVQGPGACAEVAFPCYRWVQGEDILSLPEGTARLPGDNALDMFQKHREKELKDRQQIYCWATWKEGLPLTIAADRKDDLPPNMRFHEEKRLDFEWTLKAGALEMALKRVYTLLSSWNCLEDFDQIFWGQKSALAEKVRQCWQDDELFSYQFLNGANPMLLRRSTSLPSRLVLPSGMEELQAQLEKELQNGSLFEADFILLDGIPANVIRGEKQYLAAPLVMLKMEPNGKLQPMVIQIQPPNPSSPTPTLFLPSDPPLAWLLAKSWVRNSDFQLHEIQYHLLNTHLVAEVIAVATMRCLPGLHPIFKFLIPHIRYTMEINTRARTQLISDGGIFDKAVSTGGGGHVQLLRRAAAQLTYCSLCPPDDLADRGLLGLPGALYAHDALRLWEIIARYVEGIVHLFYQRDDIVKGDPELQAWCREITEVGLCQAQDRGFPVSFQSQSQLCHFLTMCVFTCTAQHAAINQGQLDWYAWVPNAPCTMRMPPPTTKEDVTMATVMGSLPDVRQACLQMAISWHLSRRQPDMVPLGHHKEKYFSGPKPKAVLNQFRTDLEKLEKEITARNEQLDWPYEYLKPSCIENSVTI
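Purified human 12hLO (150 nM final) in 25 mM Hepes, 0.01% Triton X-100, pH 7.0 was preincubated 15 min at room temperature with compound. Then 40 uM arachidonic acid was added, 30 min. Hydroperoxide was read by Fe-XO absorbance ratio 573/405 nm.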
Each line names hits and unclear results; the compound was inactive in the other large screens; ! = not confirmed by another sample. Unless noted, calls follow the shape of the dose curve; as a rule, active = well fitted curve in the direction sought with a large enough effect; inconclusive = small, poorly fitted or top-dose-only effect, or another doubt; inactive = no such curve, though single readings can be large; an effect the other way counts as inactive or inconclusive.

Cc1ccc(S(=O)(=O)N[C@H]2CO[C@H]3[C@@H]2OC[C@H]3OCC(N)=O)cc1	none (no result: HT1080 IDH1KD tx, DT40 TDP1 no CPT, TDP1 cell CPT, IL1B secr inh, HT1080NT lethal)
Cc1oc2cc(O)ccc2c(=O)c1Oc1ccccc1	DT40 TDP1 no CPT 5.8µM, TDP1 cell CPT 6.5µM
Cc1ccc(S(=O)(=O)O)cc1C	none (no result: HT1080 IDH1KD tx, IL1B secr inh, HT1080NT lethal, ALOX12 inh)
CN(Cc1ccccc1F)S(=O)(=O)c1cccc2nsnc12	none (no result: HT1080 IDH1KD tx, DT40 TDP1 no CPT, TDP1 cell CPT, IL1B secr inh, HT1080NT lethal)
COc1ccc(CN2C(=O)CSCC2=O)cc1OC	none
O=C(c1cc(-c2ccncc2)nc2ccccc12)N1CCN(S(=O)(=O)/C=C/c2ccccc2)CC1	DT40 TDP1 no CPT 18µM, TDP1 cell CPT inconclusive, IL1B secr inh inconclusive
CCn1c(=O)cc(SCC(=O)NCc2ccc(C)o2)c2ccccc21	HT1080 IDH1KD tx inconclusive, DT40 TDP1 no CPT 13µM, TDP1 cell CPT 15µM
O=C(Nc1nc(-c2ccc(Cl)cc2)cs1)C1=COCCO1	DT40 TDP1 no CPT 23µM, TDP1 cell CPT 23µM, IL1B secr inh -84, ALOX12 inh inconclusive
Cc1cc(C)cc(NS(=O)(=O)c2ccc3c(c2)c(=O)n(C)c(=O)n3C)c1	HT1080 IDH1KD tx 3.2µM, DT40 TDP1 no CPT 2.1µM, TDP1 cell CPT 1.8µM, IL1B secr inh -67, HT1080NT lethal 6.3µM
CCN1C(=O)C(Cc2nc3ccccc3c(=O)n2-c2ccccc2)c2cc(Br)ccc21 (stereo unspecified)	DT40 TDP1 no CPT 5.8µM, TDP1 cell CPT 5.8µM, ALOX12 inh inconclusive (no result: HT1080 IDH1KD tx, IL1B secr inh, HT1080NT lethal)
Cc1cc(C)nc(Nc2n[nH]c(COc3ccc4ccccc4c3)n2)n1	none
Cc1ccc(S(=O)(=O)c2nc(Nc3ccccc3C#N)sc2Cl)cc1	DT40 TDP1 no CPT 2.6µM, TDP1 cell CPT inconclusive
COc1cc(SC)ccc1C(=O)NCc1ccccc1	none
CCCCCCN1C[C@@H](n2cc(COC(=O)c3ccccc3)nn2)[C@H](O)C[C@@H]1c1ccc(C)cc1	DT40 TDP1 no CPT 12µM, TDP1 cell CPT 18µM
O=C(Nc1nc(-c2ccc(F)c(F)c2)cs1)C1=COCCO1	DT40 TDP1 no CPT inconclusive, TDP1 cell CPT inconclusive, ALOX12 inh inconclusive
Cc1nc2ccccn2c1C(=O)N/N=C/c1ccccc1	none
COc1ccc(-c2csc(NC(=O)CSCC(=O)Nc3cc(C)on3)n2)c(OC)c1	DT40 TDP1 no CPT inconclusive, TDP1 cell CPT 29µM
Cc1ccccc1-c1nc(-c2ccc(NC(=O)c3cccs3)cc2)no1	HT1080 IDH1KD tx inconclusive, DT40 TDP1 no CPT inconclusive, TDP1 cell CPT 23.1µM, IL1B secr inh inconclusive
Cc1ccc(NC(=S)Nc2ccccn2)c(C)c1	DT40 TDP1 no CPT 5.2µM, TDP1 cell CPT 3.7µM, HT1080NT lethal inconclusive, ALOX12 inh 11µM
CSc1ccccc1NC(=O)COc1ccc(Cl)cc1Cl	TDP1 cell CPT inconclusive
COc1ccc([C@H](C)NC(=O)c2c(C)noc2-c2ccc(OC(F)(F)F)cc2)cc1	none (no result: HT1080 IDH1KD tx, DT40 TDP1 no CPT, TDP1 cell CPT, IL1B secr inh, HT1080NT lethal)
CCN(CC)CCOC(=O)c1ccc(NC(=O)c2nn(-c3ccc(C)cc3)c(=O)c3c2c2ccccc2n3C)cc1	DT40 TDP1 no CPT 0.58µM, TDP1 cell CPT 1.2µM, ALOX12 inh inconclusive (no result: HT1080 IDH1KD tx, IL1B secr inh, HT1080NT lethal)
COc1ccc(CCNC(=O)c2cc(Sc3cccc(Cl)c3)nc3ccccc23)cc1OC	DT40 TDP1 no CPT 7.3µM, TDP1 cell CPT 8.2µM (no result: HT1080 IDH1KD tx, IL1B secr inh, HT1080NT lethal)
COCc1cc(C)nc(OCC(=O)N/N=C/c2cc(C)n(-c3c(C)cccc3C)c2C)c1C#N	HT1080 IDH1KD tx inconclusive, DT40 TDP1 no CPT inconclusive, HT1080NT lethal inconclusive
Cc1cc(C)cc(NC(=S)Nc2ccccn2)c1	DT40 TDP1 no CPT 10µM, TDP1 cell CPT 13µM, ALOX12 inh 6.3µM
CCN1CCN(CCCOc2ccccc2-c2ccccc2)CC1	DT40 TDP1 no CPT inconclusive, TDP1 cell CPT inconclusive
COc1cc2nc(N(CCCN(C)C)C(=O)c3ccc(S(=O)(=O)N(C)C4CCCCC4)cc3)sc2cc1OC	DT40 TDP1 no CPT 16µM, TDP1 cell CPT inconclusive, IL1B secr inh -79
O=C(C[C@@H]1C/C=C\CC[C@@H](Cc2ccc(F)cc2)C(=O)OC[C@@H](Cc2ccccc2)NC1=O)NCCO	DT40 TDP1 no CPT inconclusive, TDP1 cell CPT 15µM, ALOX12 inh inconclusive
CCOC(=O)C1CCCN(c2c(Nc3ccc(C)c(C)c3)c(=O)c2=O)C1 (stereo unspecified)	DT40 TDP1 no CPT inconclusive, TDP1 cell CPT 16µM, ALOX12 inh inconclusive
